mIDH1 inhibitor – human IDH1 R132H inhibition | Potency, µM (series often up to 76.6 µM), inactives show at the highest dose activity change, negative = inhibition, actives largely listed as inhibitors | hit rate 0.093% among 390,000 | IDH1-R132H enzyme, NADPH consumption, diaphorase/resazurin fluorescence | AID 602179; further: potency means the concentration at half of the fitted maximal effect; on the % scale 0 is the no-effect control and ±100 the full control effect; nearly all actives have a fitted effect of over 65% in size
Target sequence (O75874 whole entry R132H, stated change not applied): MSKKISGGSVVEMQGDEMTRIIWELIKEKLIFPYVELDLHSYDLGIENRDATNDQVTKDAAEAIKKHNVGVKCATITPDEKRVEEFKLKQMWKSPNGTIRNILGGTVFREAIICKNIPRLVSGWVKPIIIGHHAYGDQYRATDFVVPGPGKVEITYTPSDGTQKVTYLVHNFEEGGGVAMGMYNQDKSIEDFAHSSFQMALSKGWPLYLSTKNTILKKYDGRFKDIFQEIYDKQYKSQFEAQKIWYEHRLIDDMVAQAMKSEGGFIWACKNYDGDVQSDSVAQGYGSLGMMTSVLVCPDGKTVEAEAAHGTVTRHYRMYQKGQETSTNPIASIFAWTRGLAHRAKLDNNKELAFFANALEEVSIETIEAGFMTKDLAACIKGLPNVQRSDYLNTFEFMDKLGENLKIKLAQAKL
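IDH1-R132H (0.5 ug/mL dispensed) in pH 7.5 Tris buffer was preincubated 30 min with compound, then given a substrate mix of 0.016 mM NADPH and 2 mM alpha-KG for 80 min at room temperature; remaining NADPH was read by diaphorase/resazurin fluorescence.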
TrxR1 substrate – is turned over as a substrate by rat TrxR1 | hit rate 0.01% among 390,000 | purified TrxR1 substrate turnover, NADPH consumption readout | O89049 | Potency, µM (doses to about 114 µM), without a hit: at the highest dose activity change, negative = substrate turnover; further: potency means the concentration at half of the fitted maximal effect; on the % scale 0 is the no-effect control and ±100 the full control effect; nearly all actives have a fitted effect of over 50% in size
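Rat TrxR1, dispensed at 90 nM, was prereduced with 400 uM NADPH (final) for 5 min at ~22 deg C, then incubated with compound 15 min before 400 uM selenite. A first-read NADPH fluorescence drop versus no-compound background flagged substrates.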
TrxR1 inh-1 – inhibitors of rat thioredoxin reductase 1. Potency, µM (highest dose often 114 µM), for inactives: at the highest dose activity change, negative = inhibition, usual class: inhibitors. recombinant rTrxR1, NADPH fluorescence consumption, selenite substrate. hit rate 1% among 390,000. AID 588453; further: potency means the concentration at half of the fitted maximal effect; on the % scale 0 is the no-effect control and ±100 the full control effect; nearly all actives have a fitted effect of over 65% in size
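Rat TrxR1 (90 nM in the dispensed reagent) was pre-reduced with 400 uM NADPH for 5 min at room temperature, then incubated with compound for 15 min. After 400 uM selenite was added, NADPH fluorescence (Ex 340/Em 450 nm) was followed for 8 min.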
FBPA coupling cs – inhibits coupling enzyme system, counter-screen for aldolase hits | coupling enzyme system counterscreen, AmpLite Red fluorescence | activity change, negative = inhibition, % at 58.2 µM, hits read low | hit rate 0.67% among 290,000 | AID 2472; in the data active means activity change below about -30%; further: on the % scale 0 is the no-effect control and ±100 the full control effect
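Activity here indicates interference with the coupling reaction, not aldolase inhibition. Compounds at 57.5 uM final met coupling enzymes for 10 min at RT; substrate and AmpLite Red detection followed, with a 525/598 nm fluorescence read after 20 min.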
Eya2 inh – Eya2 (human) phosphatase inhibition | hit rate 0.006% among 330,000 | Potency, µM (titrated, usually from 76.9 µM), without a hit: top-dose activity, negative = inhibition, most hits filed as inhibitors | AID 488837 | recombinant Eya2, OMFP fluorescence dephosphorylation (OMFP is methylfluorescein phosphate) | O00167; further: potency means the concentration at half of the fitted maximal effect; on the % scale 0 is the no-effect control and ±100 the full control effect
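Eya2 protein (added as 0.2 uM solution) was preincubated with compound for 10 min at ambient temperature in 50 mM HEPES pH 7.5, 50 mM NaCl, 5 uM MgCl2, 0.05% BSA, 1 mM DTT. OMFP (added at 50 uM) then reacted 10 min; fluorescence read at 485/525 nm.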
TRb-SRC2 inh – TRb-SRC2 (human) interaction inhibition | shares compounds with TrxR1 inh-1 | AlphaScreen TRb LBD-SRC2 peptide binding, luminescence | Potency, µM | hit rate 50% among 30 | AID 2444; calls by dose curve
HepG2 tox – counter-screen for TRb-SRC2 inhibitors: HepG2 cytotoxicity; shares compounds with TrxR1 inh-1; HepG2 viability, ATP luminescence (CellTiter-Glo), 72 h; Potency, µM; hit rate 50% among 40; calls by dose curve
AR-SRC2 inh – selectivity of TRb-SRC2 inhibitors: human androgen receptor-SRC2 inhibition | 25 tested, under 10 active | shares compounds with TrxR1 inh-1 | AR-LBD Tx-SRC2-3 fluorescence polarization, 3 h | calls only; call rule not given here
PPARg DRIP2 FP – PPARg-DRIP2 (human) interaction inhibition, selectivity. 25 tested, under 10 active. shares compounds with TrxR1 inh-1. PPARg LBD / Texas Red DRIP-2 peptide, fluorescence polarization, 3 h. Potency, µM; calls by dose curve
VDR-SRC2 FP sel – selectivity of TRb-SRC2 inhibitors: human vitamin D receptor-SRC2 inhibition. shares compounds with TrxR1 inh-1. VDR LBD/SRC2-3 peptide, fluorescence polarization, 3 h. Potency, µM. 25 tested, under 10 active. AID 2455; calls by dose curve
TRb SRC2 FluoFP – confirmation of human TRb-SRC2 interaction inhibitors. Potency, µM. TRb LBD / fluorescein-SRC2 peptide, fluorescence polarization. shares compounds with TrxR1 inh-1. AID 2487. 20 tested, under 10 active; call rule not given here
GR inh – counter-screen for TrxR1 inhibitors: human glutathione reductase inhibition. shares compounds with TrxR1 inh-1. purified GR, DTNB reduction absorbance 405 nm kinetic. activity change, negative = inhibition, % at 57.1 µM. 55 tested, under 10 active
TrxR1 inh-2 – blocks rat thioredoxin reductase 1 in hit validation. recombinant TrxR1, NADPH fluorescence consumption, selenite substrate. hit rate 50% among 55. shares compounds with TrxR1 inh-1. AID 652023. Potency, µM, actives largely listed as inhibitors
TrxR1 insulin MOA – TrxR1 inhibition in insulin mechanism assay. shares compounds with TrxR1 inh-1. TrxR1 Trx-coupled insulin reduction, NADPH absorbance 340 nm. Potency, µM. hit rate 20% among 55;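 active means compounds with a measured potency under 100 micromolar; inconclusive means filed, but no rule given; inactive means potency at or above that, or unmeasurable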
TrxR1 inh-3 – inhibitors of rat thioredoxin reductase 1, DTNB reduction; shares compounds with TrxR1 inh-1; purified TrxR1, DTNB reduction, A412; Potency, µM; hit rate 90% among 55; AID 652256;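 active means a half-inhibiting concentration could be measured and was below 100 µM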
* hit, by the source's call; [ ] = remark or other dose. Hits are enriched below; roughly 1.5% of the tested compounds scored in any of these assays. Unless noted, the call rests on the fitted dose curve; in most records, active means well fitted curve in the direction sought with a large enough effect; inconclusive means small, poorly fitted or top-dose-only effect, or another doubt; inactive means no such curve, though single readings can be large; an effect the other way counts as inactive or inconclusive.

Screening CC(=O)Nc1cccc(C(=O)OCC(=O)NC(=O)C2CCCCC2)c1 returned TrxR1 substrate -2%, TrxR1 inh-1 -1%, TRb-SRC2 inh inactive, HepG2 tox inactive and TRb SRC2 FluoFP inactive.
`O=C(NC1CCCCCC1)C1CCC(CNS(=O)(=O)c2cccc3cccnc23)CC1` (centres undefined) gave TrxR1 substrate -3% and TrxR1 inh-1 5%.
`Cc1ccc(C(C(=O)NC2CCCC2)N(C(=O)CCC(=O)Nc2cc(C)on2)c2ccccc2)cc1` (centres undefined) gave mIDH1 inhibitor 4%, TrxR1 substrate 14%[57.1 µM], TrxR1 inh-1 3%[57.1 µM], FBPA coupling cs -1 and Eya2 inh -22%.
For COc1ccc(-c2cc3ncc(C)n3c(Nc3ncccc3C(N)=O)n2)cc1OC the results were TrxR1 substrate 63%[57.1 µM], TrxR1 inh-1 24%[57.1 µM] and Eya2 inh 2%.
For CCOC(=O)C1CCN(C(c2ccccn2)c2c(C)[nH]c3ccccc23)CC1 (centres undefined) the results were mIDH1 inhibitor 4%, TrxR1 substrate 1%, TrxR1 inh-1 2.5µM*, FBPA coupling cs 3, Eya2 inh 13%, GR inh -25, TrxR1 inh-2 1.5*, TrxR1 insulin MOA inactive and TrxR1 inh-3 0.19µM*.
COc1cc2c(NC3CCN(C(C)C)CC3)nc(N3CCCN(C)CC3)nc2cc1OCCOCCN(C)C was read as TrxR1 substrate 75% and TrxR1 inh-1 inconclusive.
CC(=O)ON1C(C)(C)Cc2noc(N)c2C1(C)C was read as mIDH1 inhibitor 1%, TrxR1 substrate -1%, TrxR1 inh-1 7%, FBPA coupling cs 1 and Eya2 inh 5%.
CS(=O)(=O)c1ccc(C(=O)OCC(=O)NC(=O)C2CCCCC2)cc1[N+](=O)[O-] was read as mIDH1 inhibitor 3%, TrxR1 substrate 22%, TrxR1 inh-1 3.2µM*, FBPA coupling cs -3, Eya2 inh -5%, TRb-SRC2 inh 0.6µM*, HepG2 tox 23µM*, AR-SRC2 inh inactive, PPARg DRIP2 FP 22µM*, VDR-SRC2 FP sel inactive and TRb SRC2 FluoFP 11µM*.
`CC1CCCCN1C(=O)COC(=O)c1ccc(S(C)(=O)=O)c([N+](=O)[O-])c1` (centres undefined) gave TrxR1 substrate -1%, TrxR1 inh-1 10µM*, TRb-SRC2 inh 19µM*, HepG2 tox 22µM*, AR-SRC2 inh inactive, PPARg DRIP2 FP inactive, VDR-SRC2 FP sel inactive and TRb SRC2 FluoFP 9.1µM*.
Screening CCN1C(Nc2ccccc2)=NC[C@@H]1Cc1ccccc1 returned mIDH1 inhibitor 5%, TrxR1 substrate 5%, TrxR1 inh-1 16µM*, FBPA coupling cs 3, Eya2 inh 8%, GR inh -11, TrxR1 inh-2 inconclusive, TrxR1 insulin MOA inactive and TrxR1 inh-3 0.87µM*.
Screening CC(=O)OC/C=C(C)/C=C/C=C(C)/C=C/C1=C(C)CCCC1(C)C returned FBPA coupling cs 3.
`O=C(COC(=O)c1ccc2ncsc2c1)NC(=O)C1CCCCC1` gave TrxR1 substrate -1%, TrxR1 inh-1 7%, TRb-SRC2 inh inactive, HepG2 tox 20µM* and TRb SRC2 FluoFP inactive.
`Cc1ccc(NC(=O)CCN2C(=O)c3ccccc3Sc3ncccc32)cc1` gave mIDH1 inhibitor -12%, TrxR1 substrate -10%, TrxR1 inh-1 11µM*, Eya2 inh -10%, GR inh 0, TrxR1 inh-2 9.5*, TrxR1 insulin MOA inactive and TrxR1 inh-3 inactive.
For COc1ccc2c(c1)C(C)=CC(C)(C)N2C(=O)CN1C(=O)CCC1=O the results were mIDH1 inhibitor 8%, TrxR1 substrate 3%, TrxR1 inh-1 13%[57.1 µM], FBPA coupling cs 1 and Eya2 inh -9%.
For CS(=O)(=O)c1ccc(C(=O)OC(C(=O)NC2C3CC4CC(C3)CC2C4)c2ccccc2)cc1[N+](=O)[O-] (centres undefined) the results were HepG2 tox 10µM*.
`CC1(C)C2CCC1(C)C(NC(=O)COC(=O)c1ccc(S(C)(=O)=O)c([N+](=O)[O-])c1)C2` (centres undefined) gave TrxR1 substrate -2%, TrxR1 inh-1 3.5µM*, TRb-SRC2 inh 6.8µM*, HepG2 tox 23µM*, AR-SRC2 inh inactive, PPARg DRIP2 FP inactive, VDR-SRC2 FP sel 40µM* and TRb SRC2 FluoFP 3.3µM*.
